# The campaign covered roughly 420,000 compounds. About 50,000 (12%) were called active. About 26% were inconclusive and are not listed. This excerpt belongs to a sample that is enriched for actives. Values without a mark were called inactive. The call rests on the fitted dose curve; in most records, active means well fitted inhibition curve with a large enough effect; inconclusive means small, poorly fitted or top-dose-only effect; inactive means flat fitted curve, though single readings scatter.
# Experiment: qHTS for Inhibitors of human tyrosyl-DNA phosphodiesterase 1 (TDP1): qHTS in cells in presence of CPT; further: nearly all actives have a fitted effect of over 55% in size
# Settings: chicken DT40 Tdp1-/-;hTDP1 cells + 20 nM CPT, ATP luminescence, 48 h; series mostly up to 46.2 µM; activity change, negative = growth inhibition: at the top concentration
# Source text: Human tyrosyl-DNA phosphodiesterase 1 (TDP1) is a novel repair gene, and we propose to use it as a new target for anticancer drug development. TDP1 is not an essential protein, but under treatment with topoisomerase I poison (camptothecin: CPT), TDP1 works as a critical factor for cell survival. To directly identify novel TDP1 inhibitors active in a cellular environment, we have knocked-out the Tdp1 gene in chicken DT40 cells (Tdp1-/-) and generated a complemented counterpart cells that contains a stable transfection of the human TDP1 gene (Tdp1-/-;hTDP1 cells). For the primary screen, Tdp1-/-;hTDP1 cells will be exposed to small molecules in the presence or absence of CPT, and their growth kinetics will be evaluated after 48 hours by measuring ATP activity. […] The hit compounds will then be evaluated in the presence or absence of CPT using Tdp1-/- cells. […] In tertiary assays, biochemical gel-based assays will be used to assess whether the hit compounds specifically target TDP1. To this end, we have screened this cell line against the MLSMR in two primary screens. In one screen we add CPT and in the other we screen in the absence of CPT; this AID represents the screen where CPT was present. NIH Chemical Genomics Center [NCGC] NIH Molecular Libraries Probe Centers Network [MLPCN] MLPCN Grant: MH095538 Assay Submitter (PI): Yves Pommier, NCI
# DT40-hTDP1 cells with 20 nM Camptothecin (add 20 microL of 1 mM CPT stock in 1 L of cell culture medium) were dispensed at 400 cells/5microL/well in tissue culture treated 1536-well white wall/solid bottom assay plates (Greiner Bio-One North America, NC, U.S.A.) using a Multidrop Combi 8 channel dispenser (Thermo Fisher, Waltham, MA, USA). 23 nL compounds and controls were transferred using the pin tool (Kalypsys, San Diego, CA, USA) to the assay plates. The assay plates were then incubated at 37 masculineC for a minimum 48 hr. Three microL of Cell Titer Glo solution was added to the plates and incubated at RT in dark for 30 min. Luminescence was read using ViewLux (Perkin Elmer) with 1 sec exposure slow speed, high gain and 2x binning.
# On the % scale 0 is the no-effect control and ±100 the full control effect; potency means the concentration at half of the fitted maximal effect.
Structure (SMILES),"activity change, negative = growth inhibition [%]",Potency
COCC(=O)N=Nc1c(O)[nH]c2ccccc12,-21.3,–
CC(C(=O)NC1CCS(=O)(=O)C1)N1C(=O)/C(=C/c2ccc(Cl)cc2)SC1=S (stereo not given),-27.2,–
CCCN(CCC)CCNC(=O)c1ccc2c(c1)NC(=O)C(CS(=O)(=O)Cc1cccc(Br)c1)N2 (stereo not given),-21.3,–
O=C(Nc1ccc2ccccc2c1)/C(=C\c1ccc2c(c1)OCO2)NC(=O)c1ccco1,1.81,–
O=c1c2ccccc2ncn1/N=C/c1ccccc1,-6.74,–
Cc1sc2ncnc(N3CCC(C(=O)Nc4nc5ccc(Cl)cc5s4)CC3)c2c1C,–,8.2 µM (active)
COC(=O)c1ccccc1NC(=O)CSc1nc2c(c(=O)[nH]1)CCC2,-3,–
N/C(=N\OC(=O)Nc1ccccc1)c1ccno1,-0.882,–
Cc1cccc(N2CC(C)Cn3c2nc2c3c(=O)n(CC(=O)OCc3ccccc3)c(=O)n2C)c1 (stereo not given),–,23.1 µM (active)
O=C(CN1CCCCCC1)Nc1ccc(S(=O)(=O)N2CCCCC2)cc1,-8.76,–
CCOc1ccc(OCCSc2nc3ccccc3n2CC(=O)O)cc1,-13.1,–
Cc1cccc(C(=O)Nc2ccc(Oc3cnccn3)cc2)c1,-11.8,–
CCCCc1nc2c(=O)[nH]c3ccccc3c2o1,-2.21,–
Cc1ccccc1CSCCNC(=O)c1ccc(N(C)S(=O)(=O)c2ccccc2)cc1,–,18.4 µM (active)
CC(C)NC(=S)N1CCN(S(C)(=O)=O)CC1,2.05,–
Cc1ccc2c(c1)C(O)(CC(=O)c1cccc(-n3cccc3)c1)C(=O)N2 (stereo not given),8.92,–
CCC(=O)c1ccc(OCC(=O)OCC(=O)N2CCc3ccccc3C2)cc1,-2.43,–
Cc1c(NC(=O)c2cc(-c3ccc(Br)cc3)on2)c(=O)n(-c2ccccc2)n1C,0.485,–
Cc1cc(OC(C)C(=O)Nc2sc3c(c2C(N)=O)CCCC3)ccc1Cl (stereo not given),-25,–
COc1ccc(NC(=S)NC2CCS(=O)(=O)C2)cc1 (stereo not given),1.76,–
O=C(COc1ccc([N+](=O)[O-])cc1)Nc1ccc(N2CCCC2)cc1,-21.3,–
Cc1ccc2[nH]c(=O)c(CC(=O)O)c(-c3ccccc3)c2c1,-0.318,–
CCCCN(C=O)c1c(CC)nc2c(OCc3ccccc3C(=O)OC)cccn12,–,13 µM (active)
Cn1cnc(S(=O)(=O)Nc2ccc3c(c2)OCCO3)c1,-11.7,–
CC(=O)Nc1cccc(C(=O)OCC(=O)c2ccc3c(c2)OCO3)c1,-0.904,–
CCCS(=O)(=O)NC(=O)C1(C)CCN(C(=O)c2sccc2C)C1 (stereo not given),2.03,–
Cn1c(=O)c(=O)n(C)c2cc(NC(=O)c3ccccc3Br)ccc21,3.19,–
O=C1C(Cl)=C(Oc2ccccc2)C(=O)c2ccccc21,–,0.326 µM (active)
O=C(Nc1c(C(=O)N2CCN(c3ccc(F)cc3)CC2)oc2ccccc12)c1ccco1,–,16.4 µM (active)
COc1ccc(-c2c(C#Cc3ccccc3)c3ccccc3n2C)cc1,-25.1,–
